PubChem BioAssay (NCI)
Several values for one entry are separate records, joined by “and”; a condition that tells them apart may be missing. Equal entries are not always repeated. Compounds without any hit were thinned out: in the full panel of roughly 83,000, 20% have a hit.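 The endpoint reported here, percent growth, reads 100 for growth as untreated, 0 for no net growth and -100 for all cells dead.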 A number with no mark means an inactive call. Activity calls are given as the source filed them. The calls were made as follows: active = growth percent below 10; inactive = the rest. Where a SMILES comes first, the peptide text is derived from it. The star is where a group is joined. Trt = c1ccc(C(c2ccccc2)(c2ccccc2)*)cc1; Cbz = O=C(OCc1ccccc1)*

Key:
Experiment in all cases: NCI-60 one-dose screen, 48 h (100 = growth as untreated, 0 = no growth, -100 = all killed)
T-47D breast = details: 10 µM unless noted
BT-549 breast = details: 10 µM unless noted
MDA-MB-435 melanoma = details: 10 µM unless noted
SW-620 colon = details: 10 µM unless noted
MCF7 breast = details: 10 µM
HCT-116 colon = details: 10 µM unless noted
HCC-2998 colon = details: 10 µM unless noted
KM12 colon = details: 10 µM unless noted

## C=C(Cl)C(=NC(C)(C)C)Nc1ccccc1C
T-47D breast
  growth: 64%
BT-549 breast
  growth: 102%
MDA-MB-435 melanoma
  growth: 32.2%
SW-620 colon
  growth: 72.5%
MCF7 breast
  growth: 66.6%
HCT-116 colon
  growth: 66.5%
HCC-2998 colon
  growth: 113%
KM12 colon
  growth: 80.9%

## COc1ccc2nc3cc(Cl)ccc3c(NCCNc3c4ccc(Cl)cc4nc4ccc(OC)cc34)c2c1
T-47D breast
  growth: -64.4% (active)
BT-549 breast
  growth: -76.6% (active)
MDA-MB-435 melanoma
  growth: -78.9% (active)
SW-620 colon
  growth: -50.4% (active)
MCF7 breast
  growth: -70% (active)
HCT-116 colon
  growth: -83.3% (active)
HCC-2998 colon
  growth: -82.2% (active)
KM12 colon
  growth: -71.8% (active)

## CC(C)c1ccc2nc3ccc(C(=O)NCCN4CCN(c5ccccc5)CC4)cn3c(=O)c2c1
T-47D breast
  growth: 28.5%
BT-549 breast
  growth: 51.3%
MDA-MB-435 melanoma
  growth: 58.7%
SW-620 colon
  growth: 87.4%
MCF7 breast
  growth: 58.8%
HCT-116 colon
  growth: 53.6%
HCC-2998 colon
  growth: 75.9%
KM12 colon
  growth: 67.2%

## O=[N+]([O-])c1ccc2c(N=Nc3ccc4ccccc4c3O)c(O)cc(S(=O)(=O)O)c2c1
T-47D breast
  growth: 96.1%
BT-549 breast
  growth: 92.4%
MDA-MB-435 melanoma
  growth: 97%
SW-620 colon
  growth: 92.2%
MCF7 breast
  growth: 98.6%
HCT-116 colon
  growth: 93.3%
HCC-2998 colon
  growth: 94.4%
KM12 colon
  growth: 95.6%

## OC(CNc1ccnc2cc(Cl)ccc12)CNc1ccnc2cc(Cl)ccc12
T-47D breast
  growth: 9.13% (active)
BT-549 breast
  growth: 85.2%
MDA-MB-435 melanoma
  growth: -43.6% (active)
SW-620 colon
  growth: -31.2% (active)
MCF7 breast
  growth: 18.5%
HCT-116 colon
  growth: 5.7% (active)
HCC-2998 colon
  growth: 46.1%
KM12 colon
  growth: 44.5%

## Cc1cc(C(C)(CC(C)C)c2ccc(O)c(C)c2)ccc1O
T-47D breast
  growth: 86.8%
BT-549 breast
  growth: 109%
MDA-MB-435 melanoma
  growth: 94.1%
SW-620 colon
  growth: 117%
MCF7 breast
  growth: 115%
HCT-116 colon
  growth: 93.9%
HCC-2998 colon
  growth: 103%
KM12 colon
  growth: 107%

## CN(Cc1cnc2nc(N)nc(N)c2n1)c1ccc(C(=O)NC(CCC(=O)O)C(=O)O)cc1 (stereo unspecified)
T-47D breast
  growth: 67.6%
BT-549 breast
  growth: 48.4%
MDA-MB-435 melanoma
  growth: 30.6%
SW-620 colon
  growth: 27.5%
MCF7 breast
  growth: 24.3%
HCT-116 colon
  growth: 20.6%
HCC-2998 colon
  growth: 27.7%
KM12 colon
  growth: 32.4%

## COc1cc(/C=C(/C)C[N+](=O)[O-])ccc1O
T-47D breast
  growth: 56.7%
BT-549 breast
  growth: 113%
MDA-MB-435 melanoma
  growth: 105%
SW-620 colon
  growth: 48.9%
MCF7 breast
  growth: 16.5%
HCT-116 colon
  growth: 82.7%
HCC-2998 colon
  growth: 102%
KM12 colon
  growth: 96.5%

## COC(=O)C(CSC(c1ccccc1)(c1ccccc1)c1ccccc1)NC(=O)C(CC(N)=O)NC(=O)OCc1ccccc1 (stereo not drawn) (Cbz-Asn-Cys(Trt)-OMe; configuration not given here)
T-47D breast
  growth: -0.975% (active)
BT-549 breast
  growth: 50.6%
MDA-MB-435 melanoma
  growth: -37.3% (active)
SW-620 colon
  growth: 62.6%
MCF7 breast
  growth: 32.3%
HCT-116 colon
  growth: 12.7%
HCC-2998 colon
  growth: -18.7% (active)
KM12 colon
  growth: 33%

## Oc1c(Br)c(Br)c(O)c(Br)c1Br
T-47D breast
  growth: 25.2%
BT-549 breast
  growth: 95.3%
MDA-MB-435 melanoma
  growth: 106%
SW-620 colon
  growth: 8.91% (active)
MCF7 breast
  growth: 67%
HCT-116 colon
  growth: 96.2%
HCC-2998 colon
  growth: 128%
KM12 colon
  growth: 110%

## NC(=S)N/N=C\c1nccc2c(C(F)(F)C(F)(F)C(F)(F)F)cccc12
T-47D breast
  growth: 4.05% (active)
BT-549 breast
  growth: 41.4%
MDA-MB-435 melanoma
  growth: 23.4%
SW-620 colon
  growth: 28.6%
MCF7 breast
  growth: 11.5%
HCT-116 colon
  growth: 17.4%
HCC-2998 colon
  growth: 13.3%
KM12 colon
  growth: 14.2%

## Cc1ccc2nc(-[n+]3cc4ccccc4cc3C)ccc2c1
T-47D breast
  growth: 15.3%
BT-549 breast
  growth: 0.0135% (active)
MDA-MB-435 melanoma
  growth: 27.8%
SW-620 colon
  growth: 55.8%
MCF7 breast
  growth: 20.3%
HCT-116 colon
  growth: 25.8%
HCC-2998 colon
  growth: 42.1%
KM12 colon
  growth: 31.5%

## CCCCCCCCCCCCCCNCc1ccccc1
BT-549 breast
  growth: 96.6%
MDA-MB-435 melanoma
  growth: 72.2%
SW-620 colon
  growth: 42.5%
MCF7 breast
  growth: 51.2%
HCT-116 colon
  growth: 86.8%
HCC-2998 colon
  growth: 16.1%
KM12 colon
  growth: 62.5%

## Cc1ccc2c(ccc3c[n+]4c5ccccc5ccc4n32)c1
T-47D breast
  growth: -24.7% (active)
BT-549 breast
  growth: -2.45% (active)
MDA-MB-435 melanoma
  growth: -27.5% (active)
SW-620 colon
  growth: 7.65% (active)
MCF7 breast
  growth: 0.326% (active)
HCT-116 colon
  growth: 7.17% (active)
HCC-2998 colon
  growth: -34.9% (active)
KM12 colon
  growth: -8.63% (active)

## O=C1c2cccnc2-c2nccc3c2c1nc1cc(Br)ccc13
T-47D breast
  growth: -34.3% (active) and -63.8% (active)
BT-549 breast
  growth: -73.9% (active) and -67.8% (active)
MDA-MB-435 melanoma
  growth: -68.4% (active) and -94.5% (active)
SW-620 colon
  growth: -63.4% (active) and -74.8% (active)
MCF7 breast
  growth: -41.9% (active) and -57.8% (active)
HCT-116 colon
  growth: -81.5% (active) and -68.7% (active)
HCC-2998 colon
  growth: -100% (active) and -82.7% (active)
KM12 colon
  growth: -96.7% (active) and -76.7% (active)

## N#CSCC(=O)c1ccc(Cl)cc1
BT-549 breast
  growth: 43.7%
MDA-MB-435 melanoma
  growth: 15.8%
SW-620 colon
  growth: 22.7%
MCF7 breast
  growth: 10.7%
HCT-116 colon
  growth: -16.3% (active)
HCC-2998 colon
  growth: -19.5% (active)
KM12 colon
  growth: 14.7%

## O=C(Oc1cccc2cccnc12)c1ccccc1
T-47D breast
  growth: 38.6% and 95.2%
BT-549 breast
  growth: 101% and 107%
MDA-MB-435 melanoma
  growth: 88%
SW-620 colon
  growth: 49.7% and 104%
MCF7 breast
  growth: 55.1% and 102%
HCT-116 colon
  growth: 32.8% and 102%
HCC-2998 colon
  growth: 108% and 104%
KM12 colon
  growth: 101% and 104%

## CCN(CC)CC(C)(C)C(=O)/C=C/c1ccc(Cl)c(Cl)c1
T-47D breast
  growth: -11.3% (active)
BT-549 breast
  growth: 16.4%
MDA-MB-435 melanoma
  growth: 1.76% (active)
SW-620 colon
  growth: -39.5% (active)
MCF7 breast
  growth: -13.8% (active)
HCT-116 colon
  growth: -60.6% (active)
HCC-2998 colon
  growth: -65.2% (active)
KM12 colon
  growth: -4.49% (active)

## Cc1ccc2nc(C[n+]3ccc4ccccc4c3)ccc2c1
BT-549 breast
  growth: 21.7%
MDA-MB-435 melanoma
  growth: 54.7%
SW-620 colon
  growth: 80.2%
MCF7 breast
  growth: 35.6%
HCT-116 colon
  growth: 53.5%
HCC-2998 colon
  growth: 71.2%
KM12 colon
  growth: 56.4%

## C[n+]1c(/C=C/c2ccc([N+](=O)[O-])cc2)ccc2ccccc21
T-47D breast
  growth: 103%
BT-549 breast
  growth: 107%
MDA-MB-435 melanoma
  growth: 108%
SW-620 colon
  growth: 97.6%
MCF7 breast
  growth: 96.1%
HCT-116 colon
  growth: 102%
HCC-2998 colon
  growth: 100%
KM12 colon
  growth: 80.8%

## CN(C)CCOc1ccc2c(c1)C(=O)/C(=C\c1ncc([N+](=O)[O-])n1C)C2
T-47D breast
  growth: 25.4%
MDA-MB-435 melanoma
  growth: -73.6% (active)
SW-620 colon
  growth: -31.6% (active)
MCF7 breast
  growth: -30.7% (active)
HCT-116 colon
  growth: -5.59% (active)
HCC-2998 colon
  growth: -86.1% (active)
KM12 colon
  growth: -68% (active)

## O=C1OCc2cccc3cccc1c23
T-47D breast
  growth: 114%
MDA-MB-435 melanoma
  growth: 115%
SW-620 colon
  growth: 98.2%
MCF7 breast
  growth: 86.3%
HCT-116 colon
  growth: 104%
HCC-2998 colon
  growth: 106%
KM12 colon
  growth: 104%

## Nc1nc(N)c2c(ccc3c2ccn3Cc2cccc([N+](=O)[O-])c2)n1
T-47D breast
  growth: -67% (active)
BT-549 breast
  growth: -91.4% (active)
MDA-MB-435 melanoma
  growth: -93.4% (active)
SW-620 colon
  growth: -91.8% (active)
MCF7 breast
  growth: -79.2% (active)
HCT-116 colon
  growth: -84.9% (active)
HCC-2998 colon
  growth: -86% (active)
KM12 colon
  growth: -92.3% (active)

## Oc1c(Br)cc(Cl)cc1C(c1cc(Cl)cc(Br)c1O)C(Cl)(Cl)Cl
T-47D breast
  growth: 28.9%
BT-549 breast
  growth: 28%
MDA-MB-435 melanoma
  growth: 39%
SW-620 colon
  growth: 17.8%
MCF7 breast
  growth: 11.1%
HCT-116 colon
  growth: 4.13% (active)
HCC-2998 colon
  growth: 16.9%
KM12 colon
  growth: 13%

## CCCCCCCCCCCCCCCC[N+](C)(CCO)Cc1cnc[nH]1 (stereo unspecified)
T-47D breast
  growth: 16.5%
MDA-MB-435 melanoma
  growth: -43.8% (active)
SW-620 colon
  growth: -27% (active)
MCF7 breast
  growth: -18.4% (active)
HCT-116 colon
  growth: -51% (active)
HCC-2998 colon
  growth: -70.5% (active)
KM12 colon
  growth: -97.7% (active)

## Cc1ccnc2c1ccc1c(C)ccnc12
T-47D breast
  growth: 6.3% (active)
BT-549 breast
  growth: 23.2%
MDA-MB-435 melanoma
  growth: 32%
SW-620 colon
  growth: 30.2%
MCF7 breast
  growth: 13.9%
HCT-116 colon
  growth: 13.7%
HCC-2998 colon
  growth: 51.3%
KM12 colon
  growth: 24.2%

## Cc1cc2nc(CS)[nH]c2cc1C
T-47D breast
  growth: 74.3%
MDA-MB-435 melanoma
  growth: 90.9%
SW-620 colon
  growth: 84.7%
MCF7 breast
  growth: 82.9%
HCT-116 colon
  growth: 58.1%
HCC-2998 colon
  growth: 102%
KM12 colon
  growth: 88%

## O=C1c2ccccc2C(=O)c2sc(Nc3cccc(Cl)c3)nc21
BT-549 breast
  growth: 61.5%
MDA-MB-435 melanoma
  growth: -83.5% (active)
SW-620 colon
  growth: -54.6% (active)
MCF7 breast
  growth: -59% (active)
HCT-116 colon
  growth: -29.9% (active)
HCC-2998 colon
  growth: -34.3% (active)
KM12 colon
  growth: 24.6%

## O=C1C=CC(=O)N1C1c2ccccc2-c2ccccc21
T-47D breast
  growth: 73.6%
MDA-MB-435 melanoma
  growth: 110%
SW-620 colon
  growth: 14.7%
MCF7 breast
  growth: 85.8%
HCT-116 colon
  growth: 97.9%
HCC-2998 colon
  growth: 114%
KM12 colon
  growth: 107%

## O=C(CC1(O)C(=O)Nc2c(Cl)ccc(Cl)c21)c1ccc(Cl)cc1Cl (stereo unspecified)
T-47D breast
  growth: 75.5%
BT-549 breast
  growth: 90.2%
MDA-MB-435 melanoma
  growth: 91.6%
SW-620 colon
  growth: 105%
MCF7 breast
  growth: 91.6%
HCT-116 colon
  growth: 89.9%
HCC-2998 colon
  growth: 110%
KM12 colon
  growth: 102%
